An excerpt weighted towards active compounds, which were near 3% of everything screened.
USP1-UAF1 inh – inhibitors of human USP1/UAF1 deubiquitinase. recombinant USP1/UAF1, Ub-Rhodamine cleavage fluorescence. Potency, µM (highest dose often 57.1 µM), for inactives: top-dose activity change, negative = inhibition, actives largely listed as inhibitors. actives 0.23% (n = 390,000); further: on the % scale 0 is the no-effect control and ±100 the full control effect; nearly all actives have a fitted effect of over 60% in size
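Step one: compound is pinned into 1nM USP1/UAF1 in HEPES pH 7.8 buffer with TCEP. Step two: 15 min room-temperature incubation. Step three: Ub-Rho (150nM final) starts cleavage, tracked by fluorescence over six one-minute reads.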
VDR inh – blocks the human vitamin D receptor. AID 504847. P11473. VDR-SRC2-3 peptide fluorescence polarization, 2 h. Potency, µM, for the others: max response, negative = inhibition, actives largely listed as inhibitors. actives 0.93% (n = 400,000); further: on the % scale 0 is the no-effect control and ±100 the full control effect
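The screen uses fluorescence polarization to detect compounds that interfere with recruitment of the SRC2-3 coactivator peptide to VDR; plates are read after 2 h at room temperature.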
GCN5L2 inh – GCN5L2 (KAT2A) acetyltransferase inhibition. Q92830. GCN5L2 HAT assay, ThioGlo1 CoA-SH fluorescence. Potency, µM (top dose mostly 58.9 µM), for the others: at the top dose activity change, negative = inhibition, actives largely listed as inhibitors. actives 0.21% (n = 390,000); further: on the % scale 0 is the no-effect control and ±100 the full control effect
Target sequence (Q92830 whole entry, looked up): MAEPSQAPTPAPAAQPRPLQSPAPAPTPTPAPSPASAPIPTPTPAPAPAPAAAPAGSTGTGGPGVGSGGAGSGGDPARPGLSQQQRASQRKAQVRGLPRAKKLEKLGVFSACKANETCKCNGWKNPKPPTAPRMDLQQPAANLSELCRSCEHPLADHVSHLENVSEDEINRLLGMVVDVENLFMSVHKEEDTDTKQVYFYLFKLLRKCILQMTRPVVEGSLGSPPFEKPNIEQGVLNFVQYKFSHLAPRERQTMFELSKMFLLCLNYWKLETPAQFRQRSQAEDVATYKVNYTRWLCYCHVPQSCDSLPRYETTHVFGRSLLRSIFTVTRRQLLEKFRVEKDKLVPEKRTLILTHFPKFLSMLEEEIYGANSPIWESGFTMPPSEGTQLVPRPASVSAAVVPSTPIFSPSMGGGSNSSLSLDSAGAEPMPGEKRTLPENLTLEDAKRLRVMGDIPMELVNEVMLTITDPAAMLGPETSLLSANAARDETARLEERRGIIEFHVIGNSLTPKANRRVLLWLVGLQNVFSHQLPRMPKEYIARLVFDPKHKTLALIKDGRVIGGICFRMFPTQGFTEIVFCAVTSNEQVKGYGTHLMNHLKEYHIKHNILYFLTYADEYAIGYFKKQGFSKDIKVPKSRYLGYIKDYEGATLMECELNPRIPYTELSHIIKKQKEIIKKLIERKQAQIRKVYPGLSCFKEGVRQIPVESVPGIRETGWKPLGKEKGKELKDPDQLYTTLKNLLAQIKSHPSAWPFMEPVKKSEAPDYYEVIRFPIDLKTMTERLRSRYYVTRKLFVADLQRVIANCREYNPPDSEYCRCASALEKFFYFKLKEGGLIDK
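GCN5L2 (20 nM) in 50mM HEPES pH 7.5, 0.1mM EDTA, 0.01% Tween-20 preincubated 15 min with compounds at room temperature. Reaction started with H3(1-25) 75uM, acetyl-CoA 70uM, ThioGlo1 50uM; CoA-thiol fluorescence (Ex340/Em540) read at 0 and 20 min.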
PLK1 PBD block – PLK1 (human) polo-box domain binding inhibition; P53350; Plk1 PBD binding of FITC phosphopeptide, fluorescence polarization; Potency, µM, inactives show max response, negative = inhibition, hits mostly inhibitors; actives 2.8% (n = 360,000); AID 720504; further: series mostly up to about 57 µM; on the % scale 0 is the no-effect control and ±100 the full control effect; nearly all actives have a fitted effect of over 65% in size
PTAP TSG101 blk – blocks PTAP/TSG101 interaction to inhibit HIV-1 budding; Q99816; Fluorescence polarization, FITC-PTAP peptide / Tsg101 binding; Potency, µM (doses to about 115 µM), inactives show at the top dose activity change, negative = inhibition, most hits filed as inhibitors; 340,000 tested, under 10 active; AID 493005; active means well fitted inhibition curve with a large enough effect in the main read-out, with a control signal flat, not every such curve was filed as active; inconclusive means small, poorly fitted or top-dose-only effect, or effect the other way, or a change in a side signal; inactive means no such curve, though single readings can be large or run the other way; further: % of control where 0% means no effect
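Tsg101 binding domain (10 uM final) was mixed with compound and a FITC-labeled PTAP peptide (50 nM final) in HEPES pH 7.5 buffer with NaCl, Tween 20, EDTA and TCEP; fluorescence polarization was read after 20 min at r.t.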
An asterisk follows results filed as active; ? = inconclusive; . = no result shown. Unless noted, the call rests on the fitted dose curve; in most records, active means well fitted curve in the direction sought with a large enough effect; inconclusive means small, poorly fitted or top-dose-only effect, or another doubt; inactive means no such curve, though single readings can be large; an effect the other way counts as inactive or inconclusive. Potency means the concentration at half of the fitted maximal effect.

SMILES	USP1-UAF1 inh	VDR inh	GCN5L2 inh	PLK1 PBD block	PTAP TSG101 blk
CCOc1c(OC(C)=O)ccc(/C=C/c2ccc3cccc(OC(C)=O)c3n2)c1[N+](=O)[O-]	-16%	15%	-4%	-7%	-6%
COc1ccc(C2C(C(=O)c3ccc(C)o3)=C(O)C(=O)N2c2cc(C)on2)cc1OC (stereo unspecified)	-14%	13%	-1%	-1%	-4%
COCc1ccc(C(=O)N2CCCC(C(=O)c3ccc(Cl)cc3C)C2)o1 (stereo unspecified)	1%	?	0%	19µM*	-5%
CCN(CC(=O)Nc1c(F)cccc1F)C(=O)Cc1ccc2c(c1)CCC2	-1%	6%	-4%	17µM*	-11%
S=C(NCc1ccccc1)N1CCn2cccc2C1c1cccnc1 (stereo unspecified)	-9%	-1%	-5%	-10%	-3%
N#CC1=C(N)Oc2n[nH]c(-c3cccs3)c2C1c1ccoc1 (stereo unspecified)	-12%	-24%	-1%	3.8µM*	-9%
COc1ccc2c(C)cc(=S)[nH]c2c1	-6%	-4%	-4%	11µM*	-3%
COc1ccc(NC(=S)N(CCCN2CCC(C)CC2)Cc2cccs2)cc1Cl	-15%	-25%	1%	17µM*	0%
CCOC(=O)c1cnc(-c2ccccc2)nc1N1CCOCC1	-6%	-4%	-3%	2%	1%
O=C(COC(=O)C1CCCCC1)Nc1ccccc1OC(F)F	-11%	?	-4%	3µM*	2%
O=C(Cc1cccs1)NC1C(=O)N2C(C(=O)[O-])=C(C[n+]3ccccc3)CSC12 (stereo unspecified)	.	25µM*	?	.	.
O=S1(=O)[C@H]2C[C@@H]3C=C[C@@]2(CN1Cc1cccc(Cl)c1)O3	11%	-3%	-2%	-6%	5%
CCOc1ccc(CCNC(=O)c2cc3cccc4c3n2CCS4)cc1	-31%	7%	2%	.	.
CCN1CCOC(=O)C1CC(=O)Nc1cc(Cl)ccc1C (stereo unspecified)	-15%	?	-10%	.	.
C/C(=N\Nc1ccc(Cl)c(C(=O)O)c1)c1ccc2c(c1)OCO2	-18%	-18%	-9%	-16%	-1%
Cc1cnnn1-c1ccc(C(=O)CCl)cc1	-9%	-23%	-7%	3.8µM*	-1%
COc1cccc(N2CCN(c3ccc4nnc(CCC(=O)N5CCC(C)CC5)n4n3)CC2)c1	-8%	-28%	-16%	24µM*	-3%
c1nc(NC2CC2)c2cc(-c3ccoc3)ccc2n1	.	40µM*	-28%	.	.
O=C(O)COc1ccccc1-c1nc(-c2ccccc2)c(-c2ccccc2)[nH]1	-25%	-12%	-15%	34µM*	-4%
Cc1cc(N=Cc2c(O)ccc3ccccc23)no1	-18%	2%	-1%	5.3µM*	.
CN(Cc1ccccc1)C(=O)[C@H](Cc1ccc2ccccc2c1)NC(=O)[C@@H]1CCCN1C(=O)Nc1ccccc1[N+](=O)[O-]	.	10%	3%	.	.
O=C(NC1CCCCC1)C(=S)N1CCOCC1	-7%	-15%	-9%	24µM*	-2%
O=[N+]([O-])c1cccc(-c2nc(-c3ccccc3)no2)c1	3%	-9%	0%	19µM*	-3%
CCCOc1ccc(CSc2ncn[nH]2)cc1	-16%	?	-7%	2.7µM*	0%
O=C(CSc1ncc(C(F)(F)F)cc1Cl)N1CCN(S(=O)(=O)c2ccc3ccccc3c2)CC1	-20%	?	-5%	24µM*	-9%
COc1ccccc1N1CCN(S(=O)(=O)c2c(C)sc3ncn(CC(=O)Nc4ccc(C)cc4Br)c(=O)c23)CC1	-23%	-1%	-4%	.	.
CCCCCOC(=O)c1[nH]c2c(c1C)C(=O)CC(c1ccco1)C2 (stereo unspecified)	-6%	79µM*	-12%	24µM*	1%
CCc1ccc(S(=O)(=O)c2c(C(=O)c3ccc(C)c(C)c3)cnc3ccccc23)cc1	-27%	-9%	-4%	.	.

Screening data: PubChem, National Center for Advancing Translational Sciences (NCATS)
